Data as given in PubChem BioAssay AID652104 (National Center for Advancing Translational Sciences (NCATS), 2013).
About 7,200 (1.8%) of roughly 410,000 compounds were called active. Inconclusive results (about 7%) are left out. Calls follow the shape of the dose curve; as a rule, active = well fitted activation curve with a large enough effect; inconclusive = small, poorly fitted or top-dose-only effect, or another doubt; inactive = no such curve, though single readings can be large or run the other way. For the sample, actives were picked, then their nearest neighbours and some compounds at random.

Test: qHTS of TDP-43 Inhibitors; also: nearly all actives have a fitted effect of over 50% in size; as to growth rescue (activation): % of control where 0% means no effect
Conditions: TDP-43 expressing yeast growth rescue, BacTiter-Glo, 24 h; series mostly up to 46.1 µM; growth rescue (activation): at the top concentration
Procedure, shortened: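 Galactose-induced TDP-43 yeast, OD600=0.02, compound pinned; 24 hr, 30 deg C; BacTiter-Glo luminescence for growth. Inhibitors of TDP-43 toxicity read as activators.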
Potency is read from the fitted curve at half-maximal effect.

Growth rescue (activation), inactive:
Cc1cc(C)cc(NC(=O)CCCc2nc(-c3ccccc3Cl)no2)c1 6.99%
CN(Cc1ccccc1)C(=O)c1cc2c(=O)n(C)c3ccccc3c2s1 -22%
CC(=O)N(c1ccc2oc(=O)sc2c1)S(=O)(=O)c1ccc(C)cc1 -9.63%
Cc1ccc(OCC(=O)Nc2ccc3oc(=O)ccc3c2)cc1C 8.17%
COc1ccc(Cl)cc1NC(=O)CSc1nc(=O)[nH]c2c1CCCC2 20.8%
Cc1ccccc1-c1csc(C(O)c2cccc(Cl)c2)n1 (stereo not given) 8.26%
CC(O)c1nc2ccccc2n1Cc1ccc([N+](=O)[O-])cc1 (stereo not given) 5.24%
O=C(CSc1nc2c(c(=O)[nH]1)CN(Cc1ccc3c(c1)OCO3)CC2)Nc1cc(F)ccc1F -2.02%
COc1cc2[nH]c(=O)n(Cc3ccc(C(=O)NCc4ccc(C)cc4)cc3)c(=O)c2cc1OC 13.5%
N/C(=N\OC(=O)N1c2ccccc2Sc2ccccc21)c1ccc(Br)cc1 8.92%
CCOc1cc(CNC(=O)c2sc3ncnc(N(C)C4CCCCC4)c3c2C)ccc1OC 0%
COC(=O)c1ccccc1NC(=O)c1ccc(COc2ccccc2Cl)o1 8.94%
Cc1cccc(Cn2c(SCc3ccc(C(=O)N4CCC(C)CC4)cc3)nc3ccncc32)c1 -2.39%
S=C(Nc1cccc(Br)c1)N1CCn2cccc2C1c1cccnc1 (stereo not given) 14.8%
Cc1nnc(SCC(=O)NCCOc2ccc(Cl)cc2)n1-c1ccccc1 14.2%
O=C(CSc1nnc(-c2cccs2)n1Cc1ccccc1)N1CCc2ccccc2C1 -18.3%
O=S1(=O)CC(N2CCC(Cc3ccccc3)CC2)CN1Cc1ccccc1 (stereo not given) 9.43%
COc1ccc(/C=C/c2nc(C#N)c(NCc3ccc(F)cc3)o2)cc1OC 3.83%
Cc1ccc(-n2c(=O)c3cccnc3n2CC(=O)Nc2ccccc2C(F)(F)F)cc1C 21.9%
CCN(Cc1ccccc1)Cc1c(O)ccc2c(=O)c(-c3ccc(Cl)cc3Cl)coc12 -19.7%
CC(=O)NNC(=O)c1csc(Cc2c(Cl)sc3ccc(Cl)cc23)n1 2.99%
CSCc1cc(N(C)C)nc(SCc2ccc(Cl)cc2Cl)n1 26.4%
Cc1ccc2nc(/C(C#N)=C/c3ccc(-c4ccc(C(=O)OC(C)C)cc4)o3)[nH]c2c1 29.7%
Cc1ccc(NC(=O)c2cc(S(=O)(=O)NCCC3=CCCCC3)ccc2F)cc1C 2.32%
CCOc1ccccc1NC(=O)Cn1c(=O)n(Cc2ccccc2)c(=O)c2c(C)c(C(=O)N(C)C)sc21 29.5%
O=C(CSc1oc(-c2ccccc2)nc1S(=O)(=O)c1ccc(Br)cc1)NC1CCCCC1 9.58%
Cc1ccc(CNC(=O)CCc2c(C)nc3c(c(C)nn3-c3ccccc3)c2C)cc1 7.91%
CSc1ccc(CCNC(=O)C2CCN(c3nnc(-n4cccc4)s3)CC2)cc1 0%
CCc1nn(CC(=O)Nc2cc(C)cc(C)c2)c(=O)c2cc3sccc3n12 4.62%
CC(C)Cn1cnc2c(SCc3ccc(Cl)cc3)nc(N)nc21 25.8%
COc1ccc2c(c1)CCc1c(C(=O)N3CCCC3)noc1-2 -5.8%
CC1Cc2cc(S(=O)(=O)CCC(=O)NCc3ccc(Cl)cc3)ccc2N1C(=O)C1CC1 (stereo not given) 3.43%
COc1ccc(C)cc1S(=O)(=O)NCCc1ccccc1 1.56%
CCc1ccc(NC(=O)c2sc3nc4c(cc3c2N)CN(CC)CC4)cc1 26.6%
CCOc1ccc(OCC)c(NS(=O)(=O)c2ccc3[nH]c(=O)ccc3c2)c1 17.4%
O=C(/C=C/c1cn(CC(O)CN2CCc3ccccc32)c2ccccc12)c1ccc(Br)cc1 (stereo not given) -30.3%
COC(=O)c1ccccc1NC(=O)c1cnn(-c2ccc(F)cc2)c1-n1cccc1 0%
CCOC(=O)C1=C(CC)OC(N)=C(C#N)C1c1ccc(F)cc1F (stereo not given) -18.5%
O=C(COc1ccc(Cl)cc1)Nc1ccccc1OCc1cc(=O)n2ccccc2n1 12.3%
Cc1ccccc1OCc1ccc(-c2nc(C#N)c(N3CCCCC3)o2)o1 0.64%
Cc1ccc(CCNC(=O)c2ccc3c(c2)nc2n3CCC(C)C2)cc1 (stereo not given) 13.3%
Cc1c(Br)ccc(NC(=O)COc2ccccc2C(N)=O)c1C 10.9% [at 9.22 µM]
Cc1ccc(N(CC(=O)NCC(C)c2ccccc2)S(=O)(=O)N(C)C)cc1 (stereo not given) 0%
O=C(Nc1c(C(=O)N2CCN(c3ccc(F)cc3)CC2)oc2ccccc12)c1ccco1 0%
CCc1ccc(C2CC(=O)c3c([nH]c(C(=O)OCc4ccc(C)cc4)c3C)C2)cc1 (stereo not given) 13.6%
COc1ccccc1NC(=O)c1sc2nc(C)c(C(=O)Nc3ccc(Cl)cc3)c(-c3ccc(Br)cc3)c2c1N 3.6%
Cc1cc(NC(=O)CSc2nccn2-c2ccc([N+](=O)[O-])cc2)no1 20.5%
COc1ccc(N2CCN(C(=O)CCSCc3ccccc3F)CC2)cc1 10.3%
COc1ccc(Br)cc1CNC(=O)c1cc(=O)[nH]c2ccc(S(=O)(=O)N3CCCC3)cc12 18.9%
Cc1ccc(S(=O)(=O)N(Cc2nc(-c3ccc(Cl)cc3)no2)C2CCCCC2)cc1 7.13%
CCOC(=O)c1cc(NC(=O)c2ccc(F)cc2)c(=O)n2c1oc1ccccc12 19%
CCN(CCCNC(=O)CSc1cc(=O)n(C)c2cc(Cl)ccc12)c1cccc(C)c1 -25.5%
CCCCC(CC)CNC(=O)C1CCN(S(=O)(=O)c2cccc3nsnc23)CC1 (stereo not given) -7.96%
Cc1cccc(Nc2cc(C)nc(-n3nc(C)cc3C)n2)c1 20.6%
Cc1nc2ccc(NC(=O)N3CCC(c4ccccc4)C3)cc2nc1C (stereo not given) 1.58%
O=C(/C=C/Nc1ccc(S(=O)(=O)Nc2cnc3ccccc3n2)cc1)c1cccnc1 5.52%
Cc1cccc(OCCCC(=O)Nc2sc3c(c2C(N)=O)CCC(C)C3)c1 (stereo not given) 10.1%
O=C(/C=C/c1ccccc1)N1CCN(Cc2cc(=O)n3nc(-c4ccccc4F)sc3n2)CC1 0.573%
CCCCOC(=O)/C(C#N)=C/c1ccc(-c2cccc(C(F)(F)F)c2)o1 24.7%
Cn1c(=O)c(C(=O)Nc2ncccn2)c(O)c2ccccc21 -9.83%
CCC(C(=O)Nc1cccc(Cl)c1C)n1nc(-c2ccc(C)cc2)ccc1=O (stereo not given) 19.3%
Cc1cc(/C=N/NC(N)=O)c(C)n1C1CCCCC1 -16.5%
COc1ccccc1NC(=O)c1cc(C2CC2)nc2c1c(C)nn2-c1ccc(C)cc1 0% [at 9.22 µM]
COc1ccc(-n2c(=O)c3ccccc3n(Cc3ccccc3Cl)c2=O)cc1 15.2%
Cc1ccccc1-n1c(SCC(=O)Nc2cccc3ccccc23)nc(O)cc1=O 1.32%
CCOC(=O)c1c(NC(=O)c2cc(CC)on2)sc(C(C)=O)c1C 18.1%
Cc1c(Cl)cccc1NC(=O)C1CCCN(c2ncnc3onc(C)c23)C1 (stereo not given) 7.94%
CCc1cc2c(cc3c(=O)n(CC(=O)NCc4cccc(Cl)c4)nc(CC)n32)s1 20.3%
CCCn1c(C(C)Nc2nc(-c3ccc(C)cc3)cs2)nc2cc(Cl)c(N3CCCCC3)cc21 (stereo not given) -2.21%
CCc1nc(Nc2ccc3nccnc3c2)c2oc3ccccc3c2n1 -11.4%
CC1CN(C(=O)N2CCC(C(=O)NCc3ccco3)CC2)c2cc(Cl)ccc2O1 (stereo not given) 0%
COc1cccc(N2C(=O)CC(N3CCN(S(=O)(=O)c4ccccc4)CC3)C2=O)c1 (stereo not given) 7.1%
COc1ccc(CCNC(=O)c2cc(=O)c3c(C)cc(C)cc3o2)cc1OC 1.87%
CCCN1CCN(CCCNC(=O)c2cnn(-c3ccc(C)cc3)c2-n2cccc2)CC1 -13%
CCOC(=O)c1cc2occc2n1CC(=O)NC1CCC(C)CC1 (stereo not given) -11.8%
Cc1ccc(-n2c(SCC(=O)Nc3cccc(F)c3)nc3c(oc4ccccc43)c2=O)cc1C 6.78%
COc1c(Cl)cc(Cl)cc1C(=O)Nc1cccc2cccnc12 6.99%
CC(C)(C)c1ccc(S(=O)(=O)NC(=O)C2(C)CCN2C(=O)CC2CC2)cc1 (stereo not given) 12.9%
CCOC(=O)C1CCCN(C(=O)C2CCN(c3nnc(-n4cccc4)s3)CC2)C1 (stereo not given) 12%

Potency, active:
CC(C)c1cccc(C(C)C)c1Nc1cn[nH]c1 3.98 µM
COc1cccc(CNC(=O)c2ccc3c(Cl)c4c(nc3c2)CCCC4)c1 15.8 µM
CN(Cc1ccccc1)c1ncnc2onc(-c3ccc(F)cc3)c12 35.5 µM
CC(C)C1Cc2[nH][nH]c(=O)c2C(c2ccc(Cl)cc2)O1 (stereo not given) 20 µM
CCOc1cc(/C=N/Nc2cc(C)nc3ccc(C)cc23)ccc1O 15.8 µM
C=Cc1ccc(C(=O)N2CCCC(CCC(=O)N3CCN(c4ccccn4)CC3)C2)cc1 (stereo not given) 3.55 µM
Cc1onc(-c2ccccc2)c1C(=O)N1CCN(S(=O)(=O)c2ccccc2C(F)(F)F)CC1 15.8 µM
CCCCCc1ccc(-c2ccc(C(=O)O)cc2)nc1 3.16 µM
COc1cccc(-c2cc(C(=O)N3CCN(c4ccccc4OC)CC3)no2)c1 22.4 µM
O=C(c1c(F)cccc1Cl)N1CCN(S(=O)(=O)c2ccc3c(c2)OCCCO3)CC1 14.1 µM
Cc1nc2ccc(C(=O)N3CCN(c4ccccc4)CC3)cc2s1 14.1 µM
Cc1ccccc1-n1nnnc1SCCCC(=O)c1ccc(F)cc1 35.5 µM
CCc1noc(C)c1C(=O)Nc1nc(-c2ccccc2)cs1 11.2 µM
COc1ccc2[nH]c3ccc(OC)cc3c2c1 8.91 µM
COc1cc(F)ccc1-c1cc(C(=O)NCC2CCCCC2)[nH]n1 25.1 µM
O=C(N/N=C\c1cc(Br)c(Br)o1)C1COc2ccccc2O1 (stereo not given) 11.2 µM
CCCC[C@H]1COCCS(=O)(=O)N1Cc1cccc(Cl)c1 12.6 µM
Oc1ccc(-n2nnnc2SCc2c(F)cccc2Cl)cc1 15.8 µM
O=C(O)c1ccccc1CSc1nc2ccccc2s1 12.6 µM
COc1ccccc1-c1nnc(NC(=O)c2ccc3ncsc3c2)o1 11.2 µM
CC1(C)Cc2ccccc2/C(=C/C(=O)c2ccccc2)N1 12.6 µM
